# Results as given in the supplement of paper PMC8975748.
# Where a name gives a salt, the structure may show the parent alone.
# Tested on: Saccharomyces cerevisiae BY4741 SeMeCo community
# Experiment: z-score of subpopulation abundance vs DMSO median, subpopulation auxotrophic for HL; higher = larger share of this subpopulation than in DMSO controls
# Conditions: 10 µM; 24 h; SM minimal medium; subpopulation (auxotrophy): HL
# Experimental: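 Fluorescent four-plasmid SeMeCo (self-establishing metabolically cooperating S. cerevisiae BY4741 community; plasmids pH-mRuby2, pL-mWasabi, pU-eCFP, pM-TagRFP657) was grown 24 h in minimal SM medium with each Selleck FDA-approved drug at 10 µM in 384-well plates. Cells were fixed and imaged by high-content confocal microscopy. For each auxotrophic subpopulation (and the prototroph), a z-score gives the deviation from the DMSO vehicle-control population median.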
row,SMILES,z-score of subpopulation abundance
1,Cn1cc(C2=C(c3cn(C4CCN(Cc5ccccn5)CC4)c4ccccc34)C(=O)NC2=O)c2ccccc21,-1.11
2,C=CN1CCCC1=O.II [Povidone iodine],2.13
3,CN1C(=O)COc2c(C(=O)NC3CN4CCC3CC4)cc(Cl)cc21 (stereo not given) [Azasetron HCl],1.41
4,CCCN1C[C@H](CSC)C[C@@H]2c3cccc4[nH]cc(c34)C[C@H]21 [Pergolide Mesylate],-0.35
5,CN(C)[C@@H]1C(=O)C(C(N)=O)=C(O)[C@@]2(O)C(=O)C3=C(O)c4c(O)cccc4[C@@](C)(O)[C@H]3C[C@@H]12 [Tetracycline HCl],0.29
6,"NCC(O)c1ccc(O)cc1 (racemic) [(+,-)-Octopamine HCl]",-1.17
7,C[N+]12CCC(CC1)C(OC(=O)C(O)(c1ccccc1)c1ccccc1)C2 (stereo not given) [Clidinium Bromide],-0.33
8,CC(C)N(CCC(C(N)=O)(c1ccccc1)c1ccccn1)C(C)C (stereo not given) [Disopyramide],2.14
9,CC[N+](C)(CC)CCOC(=O)C(O)(c1ccccc1)c1ccccc1 [Methylbenactyzine Bromide],-0.61
10,CCC1=C[C@H]2CN3CCc4c([nH]c5ccccc45)[C@](C(=O)OC)(C2)[C@H]13 [Catharanthine],-1.12
11,CCN(CC)CCOC(=O)C(O)(c1ccccc1)c1ccccc1 [Benactyzine hydrochloride],-0.47
12,CN1c2ccccc2C(NCCCCCCC(=O)O)c2ccc(Cl)cc2S1(=O)=O (stereo not given) [Tianeptine sodium],-0.07
13,CN1[C@@H]2C[C@@H](OC(=O)[C@H](CO)c3ccccc3)C[C@H]1[C@@H]1O[C@@H]12 [Scopolamine HBr trihydrate],-0.72
14,NCCc1c[nH]c2ccc(O)cc12 [Serotonin HCl],-0.74
15,CC[C@@]1(O)C(=O)OCc2c1cc1n(c2=O)Cc2cc3ccccc3nc2-1 [Camptothecin],-0.59
16,CCN(C)C(=O)Oc1cccc([C@H](C)N(C)C)c1 [Rivastigmine],-0.54
17,Nc1nc(N)nc(NC2CC2)n1 [Cyromazine],-0.97
18,Cc1cc(C(C#N)c2ccc(Cl)cc2)c(Cl)cc1NC(=O)c1cc(I)cc(I)c1O (stereo not given) [Closantel],0.7
19,CC(NC(C)(C)C)C(=O)c1cccc(Cl)c1 (stereo not given) [Amfebutamone (Bupropion) HCl],0.03
20,C=CCN1C[C@H](C(=O)N(CCCN(C)C)C(=O)NCC)C[C@@H]2c3cccc4[nH]cc(c34)C[C@H]21 [Cabergoline],-0.49

row,SMILES,z-score of subpopulation abundance
1,CN(C)[C@@H]1C(=O)C(C(N)=O)=C(O)[C@@]2(O)C(=O)C3=C(O)c4c(O)ccc(Cl)c4[C@@](C)(O)[C@H]3C[C@@H]12 [Chlortetracycline HCl],0.38
2,C[N+]1(C)[C@@H]2C[C@@H](OC(=O)[C@H](CO)c3ccccc3)C[C@H]1[C@@H]1O[C@@H]12 [Methscopolamine],-0.05
3,CC(=O)O[C@H]1C[C@@H]2CC[C@@H]3[C@H](CC[C@@]4(C)[C@H]3C[C@H]([N+]3(C)CCCCC3)[C@@H]4OC(C)=O)[C@@]2(C)C[C@@H]1[N+]1(C)CCCCC1 [Pancuronium dibromide],0.38
4,O=c1[nH]c2ccccc2n1CCCN1CCC(n2c(=O)[nH]c3cc(Cl)ccc32)CC1 [Domperidone],0.19
5,CN[C@@H]1[C@@H](O)[C@@H](O[C@@H]2[C@@H](O)[C@H](O[C@H]3O[C@H](CN)CC[C@H]3N)[C@@H](N)C[C@H]2N)OC[C@]1(C)O.CN[C@@H]1[C@@H](O)[C@@H](O[C@@H]2[C@@H](O)[C@H](O[C@H]3O[C@H]([C@@H](C)N)CC[C@H]3N)[C@@H](N)C[C@H]2N)OC[C@]1(C)O.CN[C@@H]1[C@@H](O)[C@@H](O[C@@H]2[C@@H](O)[C@H](O[C@H]3O[C@H]([C@@H](C)NC)CC[C@H]3N)[C@@H](N)C[C@H]2N)OC[C@]1(C)O [Gentamicin Sulfate],-1.11
6,CCOC(=O)Nc1ccc(NCc2ccc(F)cc2)cc1N [Retigabine],0.75
7,CC[C@H]1CN2CC[C@]3(C(=O)Nc4ccccc43)[C@@H]2C[C@@H]1/C(=C\OC)C(=O)OC [Rhynchophylline],0.04
8,CC[C@H]1[C@@H]2C[C@H]3[C@@H]4N(C)c5ccccc5[C@]45C[C@@H]([C@@H]2[C@H]5O)N3[C@@H]1O [Ajmaline],-1.02
9,COc1ccc2c(c1)[C@]13CCCC[C@@H]1[C@H](C2)N(C)CC3 [Dextromethorphan hydrobromide hydrate],-0.33
10,O=C(O[C@H]1C[N+]2(CCCOc3ccccc3)CCC1CC2)C(O)(c1cccs1)c1cccs1 [Aclidinium Bromide],-1.16
11,NC(=O)CN1CCCC1=O [Piracetam],0.98
12,COc1ccc2[nH]cc(CCN)c2c1 [5-Methoxytryptamine],-0.31
13,CN(C)C(=O)Oc1ccc[n+](C)c1 [Pyridostigmine Bromide],0.3
14,C[C@H]1O[C@H](O[C@H]2[C@H](O)[C@@H](O)[C@@H](O)[C@H](O)[C@@H]2O)[C@@H](N)C[C@@H]1NC(=N)C(=O)O [Kasugamycin hydrochloride],-0.07
15,Oc1cccc2cccnc12 [8-Hydroxyquinoline],0.63
16,CN(C)[C@@H]1C(=O)C(C(N)=O)=C(O)[C@@]2(O)C(=O)C3=C(O)c4c(O)cccc4[C@@](C)(O)[C@H]3[C@H](O)[C@@H]12 [Oxytetracycline (Terramycin)],0.77
17,N[C@@H]1C[C@H]1c1ccccc1 [Tranylcypromine (2-PCPA) HCl],-0.72
18,CN(C)[C@@H]1C(=O)C(C(N)=O)=C(O)[C@@]2(O)C(=O)C3=C(O)c4c(O)cccc4[C@@](C)(O)[C@H]3[C@H](O)[C@@H]12 [Oxytetracycline Dihydrate],0.03
19,C[C@@H]1O[C@@H](O[C@H]2C[C@@H](O)[C@]3(CO)[C@H]4[C@H](O)C[C@]5(C)[C@@H](C6=CC(=O)OC6)CC[C@]5(O)[C@@H]4CC[C@]3(O)C2)[C@H](O)[C@H](O)[C@H]1O [Ouabain],-1.05
20,CC(C)(O)C(Cl)(Cl)Cl [Chlorobutanol],-0.54
